Test results from the supplement of paper PMC4022240.
± gives the standard deviation.

Legend:
Experiment in all cases: peptide microarray binding signal (635 nm), min-max normalized on array (fraction of array maximum); higher = stronger binding
Details in all cases: peptide region: H3 1-13
[1] = molecular target: T1, HaloTag-ATRX ADD domain (163-292)
T1 chain: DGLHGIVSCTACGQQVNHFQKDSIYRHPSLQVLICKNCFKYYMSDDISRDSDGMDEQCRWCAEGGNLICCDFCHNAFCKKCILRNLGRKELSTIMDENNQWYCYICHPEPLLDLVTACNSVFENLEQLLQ
Procedure: (§1)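 Histone 13-mer peptides were synthesized as cellulose conjugates with a C-terminal 20-atom PEG linker and printed in triplicate on nitrocellulose. The sequence given is the unmodified backbone; PTMs (Kme1/2/3, Kac, Sph/Tph, Rme/Rme2a/Rme2s, Rcit) are listed in the label and the 'peptide modifications' condition. Slides were probed at 4 °C for 1 h with biotin-labelled (HQ)5-HaloTag reader fusions (ATRX-ADD, ING2-PHD) then streptavidin-Alexa647, or with rabbit histone antibodies then anti-rabbit Alexa647. The mean 635 nm signal of the triplicate spots was scaled 0-1 between the lowest and highest values on each array.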

[2] = molecular target: HaloTag-ING2 PHD (mouse Ing2 200-280)
Procedure: as §1

[3] = molecular target: anti-H3K4me3 antibody ab8580
Procedure: as §1

[4] = molecular target: anti-H3K9me3 antibody ab8898
Procedure: as §1

[5] = peptide modifications: H3R2cit H3T3ph, binder concentration: 1:2,000 dilution
[6] = peptide modifications: H3R2cit H3T3ph, binder concentration: 1:10,000 dilution
[7] = peptide modifications: H3R2cit, binder concentration: 1:2,000 dilution
[8] = peptide modifications: H3R2cit, binder concentration: 1:10,000 dilution
[9] = peptide modifications: H3K9me3 H3S10ph, binder concentration: 1:2,000 dilution
[10] = peptide modifications: H3K9me3 H3S10ph, binder concentration: 1:10,000 dilution
[11] = peptide modifications: H3R2me1 H3K9ac, binder concentration: 1:2,000 dilution
[12] = peptide modifications: H3R2me1 H3K9ac, binder concentration: 1:10,000 dilution
[13] = peptide modifications: H3R2cit H3K4me2, binder concentration: 1:2,000 dilution
[14] = peptide modifications: H3R2cit H3K4me2, binder concentration: 1:10,000 dilution
[15] = peptide modifications: H3R2cit H3K9ac, binder concentration: 1:2,000 dilution
[16] = peptide modifications: H3R2cit H3K9ac, binder concentration: 1:10,000 dilution
[17] = peptide modifications: H3R2cit H3K9me3, binder concentration: 1:2,000 dilution
[18] = peptide modifications: H3R2cit H3K9me3, binder concentration: 1:10,000 dilution
[19] = peptide modifications: H3R2cit H3K4ac, binder concentration: 1:2,000 dilution
[20] = peptide modifications: H3R2cit H3K4ac, binder concentration: 1:10,000 dilution
[21] = peptide modifications: H3K9me3, binder concentration: 1:2,000 dilution
[22] = peptide modifications: H3K9me3, binder concentration: 1:10,000 dilution
[23] = peptide modifications: H3R2cit H3K4me1, binder concentration: 1:2,000 dilution
[24] = peptide modifications: H3R2cit H3K4me1, binder concentration: 1:10,000 dilution

ARTKQTARKSTGG [H3 1-13 A Rcit Tph K Q T A R K S T G G]
peptide microarray binding signal ([1]; peptide modifications: H3R2cit H3T3ph, binder concentration: 50 nM): 0.00364 ± 0.00018
peptide microarray binding signal ([1]; peptide modifications: H3R2cit H3T3ph, binder concentration: 500 nM): 0.0133 ± 0.0009
peptide microarray binding signal ([2]; peptide modifications: H3R2cit H3T3ph, binder concentration: 10 nM): 0.00125 ± 3.1e-05
peptide microarray binding signal ([2]; peptide modifications: H3R2cit H3T3ph, binder concentration: 100 nM): 0.0167 ± 0.011
peptide microarray binding signal [3, 5]: 0.00283 ± 0.00066
peptide microarray binding signal [3, 6]: 0.00126 ± 8.7e-05
peptide microarray binding signal [4, 5]: 0.000846 ± 7.1e-05
peptide microarray binding signal [4, 6]: 0.000807 ± 2.9e-05

ARTKQTARKSTGG [H3 1-13 A Rcit T K Q T A R K S T G G]
peptide microarray binding signal ([1]; peptide modifications: H3R2cit, binder concentration: 50 nM): 0.00937 ± 0.00037
peptide microarray binding signal ([1]; peptide modifications: H3R2cit, binder concentration: 500 nM): 0.0298 ± 0.0055
peptide microarray binding signal ([2]; peptide modifications: H3R2cit, binder concentration: 10 nM): 0.012 ± 0.0023
peptide microarray binding signal ([2]; peptide modifications: H3R2cit, binder concentration: 100 nM): 0.0101 ± 0.001
peptide microarray binding signal [3, 7]: 0.00315 ± 0.00061
peptide microarray binding signal [3, 8]: 0.00126 ± 0.00016
peptide microarray binding signal [4, 7]: 0.00101 ± 0.00014
peptide microarray binding signal [4, 8]: 0.000577 ± 1.6e-05

ARTKQTARKSTGG [H3 1-13 A R T K Q T A R Kme3 Sph T G G]
peptide microarray binding signal ([1]; peptide modifications: H3K9me3 H3S10ph, binder concentration: 50 nM): 0.188 ± 0.014
peptide microarray binding signal ([1]; peptide modifications: H3K9me3 H3S10ph, binder concentration: 500 nM): 0.207 ± 0.011
peptide microarray binding signal ([2]; peptide modifications: H3K9me3 H3S10ph, binder concentration: 10 nM): 0.00597 ± 0.00034
peptide microarray binding signal ([2]; peptide modifications: H3K9me3 H3S10ph, binder concentration: 100 nM): 0.0173 ± 0.0046
peptide microarray binding signal [3, 9]: 0.00283 ± 0.001
peptide microarray binding signal [3, 10]: 0.000913 ± 0.00014
peptide microarray binding signal [4, 9]: 0.085 ± 0.021
peptide microarray binding signal [4, 10]: 0.049 ± 0.01

ARTKQTARKSTGG [H3 1-13 A Rme T K Q T A R Kac S T G G]
peptide microarray binding signal ([1]; peptide modifications: H3R2me1 H3K9ac, binder concentration: 50 nM): 0.0167 ± 0.0025
peptide microarray binding signal ([1]; peptide modifications: H3R2me1 H3K9ac, binder concentration: 500 nM): 0.121 ± 0.14
peptide microarray binding signal ([2]; peptide modifications: H3R2me1 H3K9ac, binder concentration: 10 nM): 0.0337 ± 0.00085
peptide microarray binding signal ([2]; peptide modifications: H3R2me1 H3K9ac, binder concentration: 100 nM): 0.0529 ± 0.0063
peptide microarray binding signal [3, 11]: 0.0105 ± 0.0012
peptide microarray binding signal [3, 12]: 0.00999 ± 0.00055
peptide microarray binding signal [4, 11]: 0.085 ± 0.13
peptide microarray binding signal [4, 12]: 0.0364 ± 0.046

ARTKQTARKSTGG [H3 1-13 A Rcit T Kme2 Q T A R K S T G G]
peptide microarray binding signal ([1]; peptide modifications: H3R2cit H3K4me2, binder concentration: 50 nM): 0.00959 ± 0.00044
peptide microarray binding signal ([1]; peptide modifications: H3R2cit H3K4me2, binder concentration: 500 nM): 0.0222 ± 0.0016
peptide microarray binding signal ([2]; peptide modifications: H3R2cit H3K4me2, binder concentration: 10 nM): 0.0839 ± 0.0012
peptide microarray binding signal ([2]; peptide modifications: H3R2cit H3K4me2, binder concentration: 100 nM): 0.149 ± 0.043
peptide microarray binding signal [3, 13]: 0.126 ± 0.023
peptide microarray binding signal [3, 14]: 0.128 ± 0.017
peptide microarray binding signal [4, 13]: 0.00533 ± 0.00032
peptide microarray binding signal [4, 14]: 0.00352 ± 0.00019

ARTKQTARKSTGG [H3 1-13 A Rcit T K Q T A R Kac S T G G]
peptide microarray binding signal ([1]; peptide modifications: H3R2cit H3K9ac, binder concentration: 50 nM): 0.0152 ± 0.00082
peptide microarray binding signal ([1]; peptide modifications: H3R2cit H3K9ac, binder concentration: 500 nM): 0.0454 ± 0.005
peptide microarray binding signal ([2]; peptide modifications: H3R2cit H3K9ac, binder concentration: 10 nM): 0.0489 ± 0.0051
peptide microarray binding signal ([2]; peptide modifications: H3R2cit H3K9ac, binder concentration: 100 nM): 0.0881 ± 0.024
peptide microarray binding signal [3, 15]: 0.0231 ± 0.0037
peptide microarray binding signal [3, 16]: 0.0127 ± 0.00061
peptide microarray binding signal [4, 15]: 0.00818 ± 0.001
peptide microarray binding signal [4, 16]: 0.00502 ± 0.00055

ARTKQTARKSTGG [H3 1-13 A Rcit T K Q T A R Kme3 S T G G]
peptide microarray binding signal ([1]; peptide modifications: H3R2cit H3K9me3, binder concentration: 50 nM): 0.435 ± 0.044
peptide microarray binding signal ([1]; peptide modifications: H3R2cit H3K9me3, binder concentration: 500 nM): 0.525 ± 0.024
peptide microarray binding signal ([2]; peptide modifications: H3R2cit H3K9me3, binder concentration: 10 nM): 0.0492 ± 0.0064
peptide microarray binding signal ([2]; peptide modifications: H3R2cit H3K9me3, binder concentration: 100 nM): 0.0792 ± 0.014
peptide microarray binding signal [3, 17]: 0.137 ± 0.007
peptide microarray binding signal [3, 18]: 0.0635 ± 0.0071
peptide microarray binding signal [4, 17]: 0.676 ± 0.04
peptide microarray binding signal [4, 18]: 0.408 ± 0.044

ARTKQTARKSTGG [H3 1-13 A Rcit T Kac Q T A R K S T G G]
peptide microarray binding signal ([1]; peptide modifications: H3R2cit H3K4ac, binder concentration: 50 nM): 0.0109 ± 0.00013
peptide microarray binding signal ([1]; peptide modifications: H3R2cit H3K4ac, binder concentration: 500 nM): 0.045 ± 0.0051
peptide microarray binding signal ([2]; peptide modifications: H3R2cit H3K4ac, binder concentration: 10 nM): 0.0563 ± 0.014
peptide microarray binding signal ([2]; peptide modifications: H3R2cit H3K4ac, binder concentration: 100 nM): 0.125 ± 0.011
peptide microarray binding signal [3, 19]: 0.00725 ± 0.0029
peptide microarray binding signal [3, 20]: 0.00656 ± 0.0011
peptide microarray binding signal [4, 19]: 0.00782 ± 0.0003
peptide microarray binding signal [4, 20]: 0.0049 ± 0.00038

ARTKQTARKSTGG [H3 1-13 A R T K Q T A R Kme3 S T G G]
peptide microarray binding signal ([1]; peptide modifications: H3K9me3, binder concentration: 50 nM): 0.422 ± 0.025
peptide microarray binding signal ([1]; peptide modifications: H3K9me3, binder concentration: 500 nM): 0.417 ± 0.049
peptide microarray binding signal ([2]; peptide modifications: H3K9me3, binder concentration: 10 nM): 0.0205 ± 0.0055
peptide microarray binding signal ([2]; peptide modifications: H3K9me3, binder concentration: 100 nM): 0.0183 ± 0.0029
peptide microarray binding signal [3, 21]: 0.0544 ± 0.038
peptide microarray binding signal [3, 22]: 0.0262 ± 0.0086
peptide microarray binding signal [4, 21]: 0.228 ± 0.047
peptide microarray binding signal [4, 22]: 0.169 ± 0.11

ARTKQTARKSTGG [H3 1-13 A Rcit T Kme Q T A R K S T G G]
peptide microarray binding signal ([1]; peptide modifications: H3R2cit H3K4me1, binder concentration: 50 nM): 0.00831 ± 0.00021
peptide microarray binding signal ([1]; peptide modifications: H3R2cit H3K4me1, binder concentration: 500 nM): 0.0204 ± 0.0024
peptide microarray binding signal ([2]; peptide modifications: H3R2cit H3K4me1, binder concentration: 10 nM): 0.0217 ± 0.0012
peptide microarray binding signal ([2]; peptide modifications: H3R2cit H3K4me1, binder concentration: 100 nM): 0.148 ± 0.015
peptide microarray binding signal [3, 23]: 0.0371 ± 0.0013
peptide microarray binding signal [3, 24]: 0.02 ± 0.0022
peptide microarray binding signal [4, 23]: 0.00468 ± 0.0004
peptide microarray binding signal [4, 24]: 0.00202 ± 3.2e-05
